Test results reported in PubChem BioAssay AID1159580 (chemical genetic matrix, 2015).
The whole screen tested about 5,500 compounds, of which about 2,000 (36%) were called active. Inconclusive results (about 18%) are left out. Cut-off read from the data, not from the text of the source: active = normalized growth mostly below about 0.91 (no sharp cut-off); inconclusive = no clear call, values can overlap the other calls; inactive = mostly above about 0.92. The list shows a part of the results.

Experiment: chemical genetic growth profiling, strain panel (AID 1159580);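 note: tested at 20 µM; growth read once vehicle control cultures reached saturation at 30 °C; 1 = growth at the plate median or of vehicle wells; lower values mean less growth of the strain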
Conditions: growth OD

Measured: normalized growth

COC(=O)C[C@H]1C(C)(C)[C@@H](OC(C)=O)[C@@H]2CC3=C4CC(=O)O[C@@H](c5ccoc5)[C@]4(C)CCC3[C@@]1(C)C2=O (some centres not stated)
inactive: S. cerevisiae deletion strains, locus YJR066W, strain TOR1, active compounds read low 0.954 | S. cerevisiae deletion strains, locus YJR075W, strain HOC1, active compounds read low 0.997 | S. cerevisiae deletion strains, locus YKL009W, strain mrt4, active compounds read low 0.986 | S. cerevisiae deletion strains, locus YKL068W, active compounds read low 1 | S. cerevisiae deletion strains, locus YKL085W, strain MDH1 (second series), active compounds read low 0.993 | S. cerevisiae deletion strains, locus YKL085W, strain MDH1, active compounds read low 0.993 | S. cerevisiae deletion strains, locus YKL160W, strain elf1, active compounds read low 1.02 | S. cerevisiae deletion strains, locus YKR001C, strain vps1, active compounds read low 1.01 | S. cerevisiae deletion strains, locus YKR026C, strain gcn3, active compounds read low 0.992 | S. cerevisiae deletion strains, locus YKR091W, strain srl3, active compounds read low 0.996 | S. cerevisiae deletion strains, locus YLL001W, strain dnm1, active compounds read low 0.949 | S. cerevisiae deletion strains, locus YLL026W, active compounds read low 0.998 | S. cerevisiae deletion strains, locus YLL041C, strain sdh2, active compounds read low 0.997 | S. cerevisiae deletion strains, locus YLR027C, strain aat2, active compounds read low 0.998 | S. cerevisiae deletion strains, locus YLR039C, strain RIC1, active compounds read low 0.993 | S. cerevisiae deletion strains, locus YLR058C, strain SHM2, active compounds read low 1 | S. cerevisiae deletion strains, locus YLR102C, strain apc9, active compounds read low 1.01 | S. cerevisiae deletion strains, locus YLR113W, strain HOG1, active compounds read low 1.03 | S. cerevisiae deletion strains, locus YLR221C, strain rsa3, active compounds read low 0.961 | S. cerevisiae deletion strains, locus YLR258W, strain gsy2, active compounds read low 1.01 | S. cerevisiae deletion strains, locus YLR262C, strain YPT6 (second series), active compounds read low 1.02 | S. cerevisiae deletion strains, locus YLR268W, strain sec22, active compounds read low 0.993 | S. cerevisiae deletion strains, locus YLR320W, strain mms22, active compounds read low 0.978 | S. cerevisiae deletion strains, locus YLR330W, strain CHS5, active compounds read low 1 | S. cerevisiae deletion strains, locus YLR342W, strain FKS1 (second series), active compounds read low 1.02 | S. cerevisiae deletion strains, locus YLR342W, strain FKS1, active compounds read low 1.02 | S. cerevisiae deletion strains, locus YLR357W, strain rsc2, active compounds read low 1.01 | S. cerevisiae deletion strains, locus YLR370C, strain arc18, active compounds read low 0.986 | S. cerevisiae deletion strains, locus YLR371W, strain rom2, active compounds read low 0.983 | S. cerevisiae deletion strains, locus YLR384C, strain iki3, active compounds read low 0.985 | S. cerevisiae deletion strains, locus YLR418C, strain cdc73, active compounds read low 1.04 | S. cerevisiae deletion strains, locus YML016C, strain PPZ1, active compounds read low 0.992 | S. cerevisiae deletion strains, locus YML032C, strain rad52, active compounds read low 0.974 | S. cerevisiae deletion strains, locus YML120C, strain ndi1, active compounds read low 1.01 | S. cerevisiae deletion strains, locus YML124C, strain tub3, active compounds read low 1.01 | S. cerevisiae deletion strains, locus YMR058W, strain fet3, active compounds read low 0.993 | S. cerevisiae deletion strains, locus YMR078C, strain ctf18, active compounds read low 1.01 | S. cerevisiae deletion strains, locus YMR125W, strain sto1, active compounds read low 1.01 | S. cerevisiae deletion strains, locus YMR129W, active compounds read low 0.988 | S. cerevisiae deletion strains, locus YMR205C, strain PFK2, active compounds read low 1.02 | S. cerevisiae deletion strains, locus YMR223W, strain ubp8, active compounds read low 0.998 | S. cerevisiae deletion strains, locus YMR231W, strain pep5, active compounds read low 0.998 | S. cerevisiae deletion strains, locus YMR263W, strain SAP30, active compounds read low 1.01 | S. cerevisiae deletion strains, locus YMR307W, strain GAS1, active compounds read low 0.927 | S. cerevisiae deletion strains, locus YNL067W, strain RPL9B, active compounds read low 1.01 | S. cerevisiae deletion strains, locus YNL071W, strain lat1, active compounds read low 1 | S. cerevisiae deletion strains, locus YNL128W, strain TEP1, active compounds read low 0.99 | S. cerevisiae deletion strains, locus YNL153C, strain GIM3, active compounds read low 1.02 | S. cerevisiae deletion strains, locus YNL183C, strain NPR1, active compounds read low 0.958 | S. cerevisiae deletion strains, locus YNL209W, strain ssb2, active compounds read low 1 | S. cerevisiae deletion strains, locus YNL233W, strain BNI4, active compounds read low 1.01 | S. cerevisiae deletion strains, locus YNL248C, strain rpa49, active compounds read low 0.961 | S. cerevisiae deletion strains, locus YNL250W, strain rad50, active compounds read low 1 | S. cerevisiae deletion strains, locus YNL271C, strain bni1, active compounds read low 0.982 | S. cerevisiae deletion strains, locus YNL298W, strain CLA4, active compounds read low 1.01 | S. cerevisiae deletion strains, locus YNL307C, strain MCK1, active compounds read low 1.01 | S. cerevisiae deletion strains, locus YNL322C, strain KRE1 (second series), active compounds read low 1.01 | S. cerevisiae deletion strains, locus YNR049C, strain mso1, active compounds read low 0.994 | S. cerevisiae deletion strains, locus YNR052C, strain pop2, active compounds read low 1.01 | S. cerevisiae deletion strains, locus YOL012C, strain htz1 1.31 | S. cerevisiae deletion strains, locus YOL147C, strain pex11, active compounds read low 0.999 | S. cerevisiae deletion strains, locus YOR001W, strain rrp6, active compounds read low 0.939 | S. cerevisiae deletion strains, locus YOR061W, strain CKA2, active compounds read low 0.995 | S. cerevisiae deletion strains, locus YOR069W, strain VPS5, active compounds read low 1 | S. cerevisiae deletion strains, locus YOR070C, strain gyp1, active compounds read low 0.991 | S. cerevisiae deletion strains, locus YOR080W, strain dia2, active compounds read low 0.987 | S. cerevisiae deletion strains, locus YOR083W, strain WHI5, active compounds read low 1.02 | S. cerevisiae deletion strains, locus YOR106W, strain vam3, active compounds read low 1.02 | S. cerevisiae deletion strains, locus YOR136W, strain idh2, active compounds read low 0.987 | S. cerevisiae deletion strains, locus YOR144C, strain elg1, active compounds read low 0.998 | S. cerevisiae deletion strains, locus YOR184W, strain ser1, active compounds read low 0.987 | S. cerevisiae deletion strains, locus YOR231W, strain MKK1, active compounds read low 0.988 | S. cerevisiae deletion strains, locus YOR265W, strain rbl2, active compounds read low 1 | S. cerevisiae deletion strains, locus YOR270C, strain vph1, active compounds read low 0.888 | S. cerevisiae deletion strains, locus YOR290C, strain snf2, active compounds read low 1.03 | S. cerevisiae deletion strains, locus YOR316C, strain cot1, active compounds read low 1.01 | S. cerevisiae deletion strains, locus YPL051W, strain arl3, active compounds read low 1 | S. cerevisiae deletion strains, locus YPL078C, strain atp4, active compounds read low 1.01 | S. cerevisiae deletion strains, locus YPL106C, strain sse1, active compounds read low 1.04 | S. cerevisiae deletion strains, locus YPL240C, strain hsp82, active compounds read low 1 | S. cerevisiae deletion strains, locus YPL256C, strain CLN2, active compounds read low 0.983 | S. cerevisiae deletion strains, locus YPR119W, strain clb2, active compounds read low 0.996 | S. cerevisiae deletion strains, locus YPR141C, strain kar3, active compounds read low 1 | S. cerevisiae deletion strains, locus YPR163C, strain tif3, active compounds read low 1 | S. cerevisiae deletion strains, locus YPR167C, strain met16, active compounds read low 0.995 | S. cerevisiae deletion strains, strain wtn01, active compounds read low 0.978 | S. cerevisiae strains, strain wild type, active compounds read low 0.997
